# Screening data (PubChem BioAssay)
# Shown are actives, neighbours in structure and some others; about 3.1% of the full set was active somewhere.
# RGS4 inhibitor: Inhibitors of Regulator of G Protein Signaling (RGS) 4: qHTS; Transcreener GDP fluorescence polarization, RGS4-accelerated GTP hydrolysis; Potency, µM (highest dose often 114 µM), for the others: top-dose activity change, negative = inhibition, hits mostly inhibitors; AID 504845, 2011; actives 0.039% (n = 390,000); Regulator of G-protein signaling 4 (Homo sapiens), P49798; active = well fitted inhibition curve with a large enough effect; note: potency is the fitted concentration of half-maximal effect; % is set by controls: 0 for no effect and ±100 for the full control effect; nearly all actives have a fitted effect of over 75% in size
#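 MLSMR compounds (23 nl, pin-transferred) preincubated 10 min at room temperature with a 500nM (2x) first reagent, then RGS4 at 900nM (2x) plus Transcreener GDP mix added; fluorescence polarization (620/688 nm) read before and after 90 min at 30 °C.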
# DRD3 agonist: qHTS of D3 Dopamine Receptor Agonist: qHTS. D(3) dopamine receptor (Homo sapiens), P35462. D3R DiscoveRx beta-arrestin cells, luminescence, 90 min. max activation, %. actives 0.58% (n = 410,000); in the data active = max activation above about 30%; note: 0% is about no effect
# Target sequence (P35462 whole entry, looked up): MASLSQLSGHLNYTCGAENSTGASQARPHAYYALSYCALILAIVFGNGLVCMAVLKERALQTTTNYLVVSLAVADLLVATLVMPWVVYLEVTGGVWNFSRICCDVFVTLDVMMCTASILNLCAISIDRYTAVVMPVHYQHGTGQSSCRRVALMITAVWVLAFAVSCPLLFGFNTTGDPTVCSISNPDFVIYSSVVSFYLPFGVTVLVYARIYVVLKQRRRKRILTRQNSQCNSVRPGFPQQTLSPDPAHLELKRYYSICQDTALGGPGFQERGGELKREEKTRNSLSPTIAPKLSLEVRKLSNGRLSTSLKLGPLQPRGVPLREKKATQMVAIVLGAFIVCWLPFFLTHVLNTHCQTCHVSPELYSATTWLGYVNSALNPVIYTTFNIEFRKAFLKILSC
#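 Agonist mode: compounds and dopamine controls were applied to plated cells for 90 min at 37 degrees C after an overnight attachment at 1500 cells/well. Luminescent read-out followed 30 - 60 minutes at room temperature with DiscoveRx detection reagent.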
# uPA surface inh: qHTS for Inhibitors of Cell Surface uPA Generation; AID 540303, 2011; Potency, µM (doses to about 38.3 µM), without a hit: at the highest dose activity change, negative = inhibition, usual class: inhibitors; cell surface uPA generation assay, qHTS; actives 0.31% (n = 330,000); active = well fitted inhibition curve with a large enough effect; tested in mouse RAW 264.7 cells; note: potency is the fitted concentration of half-maximal effect; % is set by controls: 0 for no effect and ±100 for the full control effect; nearly all actives have a fitted effect of over 55% in size
# D3 antag: qHTS of D3 Dopamine Receptor Antagonist: qHTS; D(3) dopamine receptor (Homo sapiens), P35462; D3R cells, DiscoveRx beta-arrestin luminescence, antagonist mode; hits give low values; max response, negative = inhibition, %; actives 2.5% (n = 360,000); in the data active = max response below about -50%; note: % is set by controls: 0 for no effect and ±100 for the full control effect
#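 Cells expressing the human receptor were seeded at 1500 cells/well, incubated overnight at 37 degrees C in 5% CO2, then exposed to library compounds with dopamine controls for 90 minutes at 37 degrees C before luminescent detection.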
# The depositor's hits bear a star; u = inconclusive; x = not tested or not shown; [ ] = remark or other dose.
SMILES,RGS4 inhibitor,DRD3 agonist,uPA surface inh,D3 antag
Cc1ccc(C)c(N2CCN(S(=O)(=O)c3cc(C(=O)Nc4cc(Cl)cc(Cl)c4)ccc3F)CC2)c1,5%,1,x,x
CC1CCN(S(=O)(=O)c2ccc(NC(=O)CN3CCN(C)CC3)cc2)CC1,16%,-13,x,-23
O=C(CCNS(=O)(=O)c1ccc2c(c1)CCCC(=O)N2)Nc1cccc(Cl)c1,6%,-6,x,x
O=C(COC(=O)Cn1cnc2ccccc21)Nc1cc2c(cc1Cl)C(=O)c1ccccc1C2=O,-29%,1,5µM*,41
CCN(CC)CCN(C(=O)c1ccc2c(c1)OCCO2)c1nc2c(Cl)cccc2s1,4%,-13,13%,-63*
OC[C@@H]1CN(CCN2CCOCC2)C[C@H](n2cnc3c(NC4CCCC4)ncnc32)O1,x,-10,x,-51*
COc1ccc(CCN(C(=O)c2ccc(F)cc2)C2=CC3CCC(C2)N3C)cc1OC (configuration not stated),-17%,2,3%,-56*
CCN(CC)CCN(C(=O)c1ccc2c(c1)CCCC2)c1nc2c(C)cccc2s1,0%,-20,-3%,-51*
COc1ccc(N2CCN(CCCNC(=O)CCC(=O)N3CCOc4ccc(Cl)cc43)CC2)cc1,37%[11.4 µM],-14,1%,u
CC(NC(=O)C1CCN(S(=O)(=O)c2ccc3c(c2)oc(=O)n3C)CC1)c1ccccc1 (configuration not stated),38%,-4,x,x
COc1ccc2c(c1)CC(N1CCN(C)CC1)c1cc(OC)ccc1S2 (configuration not stated),-24%,-12,-6%,-94*
CC1(C(=O)NC2CCCCC2)CCC(=O)N1C1CCN(Cc2ccccc2)CC1 (configuration not stated),x,6,x,8
COc1ccc(Cl)cc1-c1cc(C(=O)NCc2cccc(Cl)c2)[nH]n1,x,-13,x,-71*
Cc1cc(=O)[nH]c2nnc(SCc3ccc(Cl)cc3Cl)n12,8%,1,x,x
COc1ccc(CC(=O)N/N=C(\C)c2cccnc2)cc1,11%,0,1%,-4
COCCNCCCCOc1ccc(C)cc1[N+](=O)[O-],14%,-25,-1%,0
Clc1ccccc1-c1ccc(CN2CCN(c3ccccc3)CC2)o1,-4%,2,2%,-67*
Cc1c(C(=O)N2CCCCC2)oc2ccccc12,-14%,-13,3%,1
Cn1c(SCc2ccccc2)nc2ccsc2c1=O,-22%,35*,2%,11
CCCCN(CCCC)C(=S)N/N=C/c1c(C)[nH]n(-c2ccccc2)c1=O,-33%,-41,2%,-104*
CC1CCN(S(=O)(=O)c2ccc(NC(=O)CN3CCN(c4ccccc4)CC3)cc2)CC1,-3%,110*,2%,12
COC(=O)c1c(Oc2ccc(Br)cc2)nnc(-c2ccccc2)c1-c1ccccc1,0%,5,x,x
CC(C)n1cc(CN2CCCC(C(=O)Nc3cccc(-c4cc5ccccc5[nH]4)c3)C2)cn1 (configuration not stated),2%,-27,0%,-21
CCCNC(=O)C1(C)CCN(Cc2ccc3ccccc3c2Br)C1 (configuration not stated),x,-27,x,-51*
O=C(COc1ccc2ccc(=O)oc2c1)N1CC[C@@]2(O)CCCC[C@H]2C1,8%,-5,13%,4
SMILES,RGS4 inhibitor,DRD3 agonist,uPA surface inh,D3 antag
O=S(=O)(c1ccc(Br)cc1Cl)N1CCN(CCO)CC1,3%,-11,5%,-8
S=c1[nH]nc(-c2ccco2)n1-c1ccccc1Cl,-14%,-13,4%,-29
Cc1nc2ccc(NC(=O)c3cccc(C(F)(F)F)c3)cc2o1,6%,3,8%,22
CCc1nc2ccc(C(=O)Nc3cc(-c4ccccc4)ccc3OC)cn2c1N(C)CCC(C)C,x,15,x,60
COc1ccc2cccc(N3CCN(CCNC(=O)c4ccc(F)cc4)CC3)c2c1,-151%[56.9 µM],x,x,x
O=C(CN1C(=O)COc2ccccc21)N(CCCN1CCOCC1)CC1CC=CCC1 (configuration not stated),-2%,-58,x,-57*
CSc1ccc2c(c1)C(N1CCN(C)CC1)Cc1ccc(F)cc1S2 (configuration not stated),-13%,-18,-21%,-95*
